An excerpt weighted towards active compounds, which were near 19% of everything screened.
HT1080 IDH1KD tx – qHTS for induction of synthetic lethality in tumor cells producing 2HG: qHTS for the HT-1080-IDH1KD cell line; Potency, µM (doses to about 46.1 µM), for inactives: at the highest dose activity, negative = toxicity, usual class: cytotoxic; 360,000 compounds, 2% hits; HT-1080 IDH1 knockdown viability, ATP luminescence, 48 h;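 also: potency is read from the fitted curve at half-maximal effect; 0% = DMSO wells and -100% = cell-free medium wells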
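Assay cells: HT-1080 with IDH1 knockdown, 750 per well, RPMI/5% FBS. Exposure: 48 h at 37 °C following 2 h pre-incubation. Read: CellTiter-Glo luminescence; fitted concentration-response, curve class assigned.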
HT1080-NT tox – qHTS for induction of synthetic lethality in tumor cells producing 2HG: qHTS for the HT-1080-NT fibrosarcoma cell line | HT-1080-NT fibrosarcoma viability, CellTiter-Glo ATP luminescence, 48 h | Potency, µM (titrated, usually from 46.1 µM), for inactives: at the highest dose activity, negative = less viability, actives largely listed as cytotoxic | 360,000 compounds, 1.6% hits | AID 686970, 2013;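 also: NT is the 2HG producing partner of a matched IDH1 knockdown line; potency is read from the fitted curve at half-maximal effect; 0% = DMSO-treated cells and -100% = media-only wells without cells; nearly all actives have a fitted effect of over 55% in size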
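HT-1080-NT; 750 cells/well; 5% FBS RPMI; 48 h compound, 37 degrees C; CellTiter-Glo luminescence; curve fitting and curve-class assignment.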
DT40 TDP1 CPT – qHTS for Inhibitors of human tyrosyl-DNA phosphodiesterase 1 (TDP1): qHTS in cells in presence of CPT | 420,000 compounds, 12% hits | chicken DT40 Tdp1-/-;hTDP1 cells + 20 nM CPT, ATP luminescence, 48 h | Potency, µM (series often up to 46.2 µM), without a hit: top-dose activity change, negative = growth inhibition, hits mostly inhibitors | AID 686979, 2013; also: potency is read from the fitted curve at half-maximal effect; nearly all actives have a fitted effect of over 55% in size
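Chicken DT40 Tdp1-/- cells stably complemented with human TDP1 were seeded at 400 cells/well in medium containing 20 nM camptothecin, exposed to pin-transferred compounds, and grown at 37 °C for at least 48 hr. Viability was read as ATP luminescence.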
DT40 TDP1 no CPT – qHTS for Inhibitors of human tyrosyl-DNA phosphodiesterase 1 (TDP1): qHTS in cells in absence of CPT | DT40 Tdp1-/- hTDP1 cells, no CPT, ATP luminescence, 48 h | 420,000 compounds, 15% hits | Potency, µM (highest dose often 46.2 µM), without a hit: top-dose activity change, negative = growth inhibition, hits mostly inhibitors; also: potency is read from the fitted curve at half-maximal effect; nearly all actives have a fitted effect of over 55% in size
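Compound effects on proliferation are scored in DT40 Tdp1-/-;hTDP1 cells in the absence of CPT. ATP levels (CellTiter-Glo luminescence) are recorded after a ≥48 hr, 37 °C incubation.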
ELG1 repair inh – qHTS screen for small molecules that inhibit ELG1-dependent DNA repair in human embryonic kidney (HEK293T) cells expressing luciferase-tagged ELG1; 330,000 compounds, 2.3% hits; Potency, µM (doses to about 46.1 µM), for inactives: at the highest dose activity change, negative = inhibition, most hits filed as inhibitors; AID 504467, 2011; HEK293T ELG1-luciferase reporter, luminescence, 16 h; DNA damage induced by 5-fluorouridine; also: potency is read from the fitted curve at half-maximal effect; nearly all actives have a fitted effect of over 55% in size
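DMSO vehicle served as the neutral condition. Each well held 2,000 cells given 5-fluorouridine plus compound; after 16 hr at 37 °C/5% CO2, ONE-Glo was added and luciferase measured 30 min later.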
IL-1B inflam inh – qHTS for Inhibitors of Inflammasome Signaling: IL-1-beta AlphaLISA Primary Screen; THP-1 LPS/ATP IL-1B secretion, AlphaLISA, 16 h; stronger effect = lower value; activity change, % at 57.5 µM; 360,000 compounds, 4.7% hits; AID 743279, 2014; in the data active = activity change below about -50%; inconclusive = mostly about -30% to -49%
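Secreted IL-1B measured by AlphaLISA bead assay after 16 h compound exposure of THP-1 cells; compounds (final up to 57.5 uM) added 1 h before LPS (250 ng/mL) and ATP (1.25 mM) stimulation; lower signal means less secretion.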
* marks the source's active call; other numbers are inactive results; ? = inconclusive; / = no result given. Unless noted, calls follow the shape of the dose curve; as a rule, active = well fitted curve in the direction sought with a large enough effect; inconclusive = small, poorly fitted or top-dose-only effect, or another doubt; inactive = no such curve, though single readings can be large; an effect the other way counts as inactive or inconclusive. Unless noted, % is scaled to controls: 0 for no effect and ±100 for the full control effect.

SMILES	HT1080 IDH1KD tx	HT1080-NT tox	DT40 TDP1 CPT	DT40 TDP1 no CPT	ELG1 repair inh	IL-1B inflam inh
COc1ccc(S(=O)(=O)NCc2ccc(C(=O)NCCCN3CCCC(C)C3)cc2)cc1 (stereo not drawn)	2.9%	12.2%	?	-10.8%	20.8%	-51.8*
Cc1ccc(C(=O)Nc2ccc(Br)c(C(F)(F)F)c2)cc1	?	-26.5%	?	23.1µM*	?	?
O=C(Nc1ccc(F)cc1F)C1CCCN1S(=O)(=O)c1cccc2nsnc12 (stereo not drawn)	-4.7%	5.6%	-0.5%	?	-5.7%	19.9
O=C(NCCCc1cnc[nH]1)NCCCN(Cc1ccc(Cl)cc1)c1ccc(Br)cn1	/	/	2.24µM*	3.98µM*	/	/
COC(=O)C[C@H]1C[C@@H]2c3cc(NS(=O)(=O)c4cccc(OC)c4)ccc3O[C@@H]2[C@@H](CO)O1	-4.2%	0.1%	?	?	/	-1.3
CCN(CC)c1ccc(NC(=O)c2ccccc2F)cc1S(=O)(=O)Nc1ccccc1OC	-8.0%	2.9%	?	?	6.2%	-5.1
O=C1c2ccccc2C(=O)N1CC(O)CNc1ccc(Br)cc1 (stereo not drawn)	11.1%	9.1%	-0.8%	15.9%	0.2%	8.1
COc1ccc(C(CC(=O)Nc2ccccc2OC)n2cccc2)cc1 (stereo not drawn)	-6.2%	-5.0%	16.4µM*	10.3µM*	?	-4.1
CC(C)(C)NC(=O)C(c1cccs1)N(Cc1ccc(F)cc1)C(=O)c1csnn1 (stereo not drawn)	12.9%	-0.3%	?	?	-1.5%	-17.6
O=c1[nH]nc(SCCS(=O)(=O)c2ccc(F)cc2)n1-c1ccccc1	?	?	29.1µM*	?	0.5%	-87.5*
CSS(=O)(=O)c1cccc2cccnc12	-4.2%	-12.1%	5.8µM*	5.8µM*	?	-7.8
COc1ccc(C(OCC(O)CN(C)C2CCCCC2)c2ccc(OC)cc2)cc1 (stereo not drawn)	?	?	16.4µM*	?	10.7%	-70.8*
CC1COc2ccccc2N1S(=O)(=O)c1ccc(Cl)cc1 (stereo not drawn)	-25.1%	-13.0%	-4.7%	23.1µM*	?	20.7
N#Cc1ccc(CN2CCN(c3ccc(S(=O)(=O)N4CCCC4)cn3)CC2)cc1	-3.1%	9.2%	-29.7%	-9.5%	5.1%	0.0
NCCOc1ccc(C23CC4CC(CC(C4)C2)C3)cc1	?	1.3%	3.66µM*	3.66µM*	?	-81.2*
Cc1ccc(S(=O)(=O)NC(=O)C2(C)CCN2C(=O)c2cccc(F)c2)cc1 (stereo not drawn)	0.4%	23.4%	1.1%	4.3%	/	0.0
Cc1nc2ccc(C(=O)N(C)Cc3ccco3)cn2c1N(C)C(=O)CCc1ccccc1	0.0%	8.3%	?	-23.5%	/	-3.0
Cc1cc(Br)ccc1NC(=O)CNC(=O)Cc1ccc(S(=O)(=O)N2CCOCC2)s1	2.7%	-0.1%	?	?	-0.2%	0.0
CC(C)=C(NC(=O)c1ccccc1)C(=O)Nc1cccc(C)c1	-1.0%	-0.6%	3.3%	16.3%	4.8%	3.5
COC(=O)c1ccc(C(C(=O)NC2CCCCC2)N(Cc2ccc(F)cc2)C(=O)Cc2cccs2)cc1 (stereo not drawn)	-28.5%	-4.1%	9.2µM*	11.6µM*	-5.9%	-7.6
Cc1ccc(-c2nnc(CCC(=O)NCC3C4CC5CC(C4)CC3C5)o2)s1 (stereo not drawn)	3.4%	0.1%	-1.8%	?	?	-2.5
COc1ccc(Cn2c(C)nc3ccc([N+](=O)[O-])cc3c2=O)cc1	-2.8%	-2.2%	?	20.6µM*	?	3.5
O=C(N/N=C1\CCCc2c1[nH]c1ccc(Cl)cc21)c1ccncc1	?	?	11.6µM*	10.3µM*	?	?
O=C(CS(=O)(=O)c1cccc2nsnc12)Nc1ccc(F)cc1	/	/	-19.7%	?	/	/

High-throughput results as filed in PubChem BioAssay.
